For 16 compounds, growth results are on record in PubChem BioAssay (NCI).

Molecules are shown by their SMILES. This is part of a sample that, as a whole, favours compounds with a hit. Of some 83,000 tested, about 20% had one in any assay.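 For each line, cells grew in 96-well plates with the test compound present at a single concentration for 48 hours.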 A number with no mark means an inactive call. Active and inactive are the calls of the source. The calls were made as follows: active = growth percent below 10; inactive = the rest.

Test systems include T-47D breast; BT-549 breast; MDA-MB-435 melanoma; SW-620 colon; MCF7 breast; HCT-116 colon; HCC-2998 colon; KM12 colon.
Common to all, as to experiment: NCI-60 one-dose screen, 48 h (100 = growth as untreated, 0 = no growth, -100 = all killed)
Details in all cases: 10 µM unless noted

Take `CN(C)CCOc1nc2c3ccncc3cc(-c3cccc(Cl)c3)c2c2cnccc12`: the growth is 38.7% in the assay with T-47D breast; 52.6% in the assay with BT-549 breast; 30% in the assay on MDA-MB-435 melanoma; 27.4% in the assay on SW-620 colon; 12.5% with MCF7 breast; 11.4% with HCT-116 colon. Further, the growth in the assay on HCC-2998 colon is 45%; in the assay on KM12 colon, 31.8%.
Take `COc1ccc2c(c1)CCCC21C(=O)Nc2ccccc21` (stereo not drawn): the growth in the assay with T-47D breast is 85.2%; with BT-549 breast, 101%; in the assay on MDA-MB-435 melanoma it was 101%; with SW-620 colon, 107%; with MCF7 breast, 95.7%; in the assay with HCT-116 colon, 102%. The growth was 112% with HCC-2998 colon and 97.5% with KM12 colon.
With `CCCCCCCCCCC(C(O)c1ccccc1)N1CCCCC1` (stereo not drawn), the growth with T-47D breast is -33.7% (active); in the assay with BT-549 breast, 79.7%; with MDA-MB-435 melanoma, -54.3% (active); with SW-620 colon, -30.8% (active); with MCF7 breast, -65.4% (active); in the assay on HCT-116 colon it was 14.7%. Besides, the results for the growth in the assay on HCC-2998 colon and in the assay with KM12 colon were 49.1% and 8.17% (active), respectively.
In the case of `CC(=O)OC1Oc2ccccc2-c2oc3nc(=N)n(C)c-3cc21` (stereo not drawn), the growth in the assay with T-47D breast was 93.6%; in the assay on BT-549 breast, 128%; with MDA-MB-435 melanoma, 122%; with SW-620 colon, 104%; with MCF7 breast it was 98.6%; with HCT-116 colon, 100%. Moreover, the growth with HCC-2998 colon is 102%; in the assay with KM12 colon, 209%.
For the compound `O=C(Nc1ccc(Oc2ccc(Nc3nc4ccccc4s3)cc2)cc1)Nc1ccc(Cl)c(C(F)(F)F)c1`, the growth is 3.71% (active) in the assay on T-47D breast; -1.46% (active) in the assay on BT-549 breast; 0.432% (active) with MDA-MB-435 melanoma; 8.67% (active) with SW-620 colon; 4.73% (active) with MCF7 breast; 0.0223% (active) in the assay on HCT-116 colon. The figures for the growth with HCC-2998 colon and in the assay with KM12 colon were 2.48% (active) and 0.448% (active), respectively.
Consider `CC(=O)OC1Oc2cc(C)c(C)cc2-c2oc(=O)c(-c3ccc(F)cc3)cc21` (stereo not drawn), for which the growth in the assay with T-47D breast was 52.5%; in the assay with BT-549 breast, 89.3%; in the assay with MDA-MB-435 melanoma, -7.18% (active); with SW-620 colon it was 26.7%; in the assay with MCF7 breast, 38.3%; in the assay with HCT-116 colon, 32.2%. Besides, the values for the growth with HCC-2998 colon and in the assay with KM12 colon were 56.7% and 23.7%, respectively.
Regarding `CC(=O)OC1Oc2cc(C)c(C)cc2-c2oc(=O)c(-c3cc4ccccc4oc3=O)cc21` (stereo not drawn), the growth with T-47D breast was 91.9%; in the assay with BT-549 breast it was 129%; with MDA-MB-435 melanoma, 112%; with SW-620 colon, 133%; in the assay with MCF7 breast, 108%; with HCT-116 colon, 81.1%. The results for the growth in the assay on HCC-2998 colon and in the assay with KM12 colon were 96.2% and 103%, respectively.
For the compound `CC(CN1CCN(C)CC1)CN1c2ccccc2Sc2ccc(C(F)(F)F)cc21` (stereo not drawn), the growth is 63.4% with T-47D breast; 61.4% in the assay on BT-549 breast; 27.3% with MDA-MB-435 melanoma; 22.6% in the assay with SW-620 colon; 46.4% in the assay with MCF7 breast; 21.6% with HCT-116 colon. Moreover, the growth was -16.7% (active) in the assay with HCC-2998 colon and 31.2% in the assay with KM12 colon.
With `Cc1cc(NC(=O)c2ccc(N)cc2)ccc1N=Nc1ccc2cc(S(=O)(=O)O)cc(S(=O)(=O)O)c2c1`, the growth in the assay with T-47D breast is 105%; in the assay on BT-549 breast it was 108%; with MDA-MB-435 melanoma, 101%; in the assay with SW-620 colon, 96.7%; in the assay with MCF7 breast, 109%; in the assay on HCT-116 colon it was 111%. Moreover, the growth in the assay on HCC-2998 colon and with KM12 colon was 105% each time.
Regarding `COc1ccc(-c2nn(-c3cccc(Cl)c3)cc2/C=C2\C(=N)N(c3ccccc3)N=C2N)cc1`, the growth was 28.6% in the assay on T-47D breast; 101% in the assay on BT-549 breast; 31.3% in the assay on MDA-MB-435 melanoma; 32.5% in the assay with SW-620 colon; 26.6% with MCF7 breast; 51.3% with HCT-116 colon. The growth in the assay with HCC-2998 colon was 0.0499% (active); in the assay with KM12 colon, -25.2% (active).
As to `Cc1cc(C)c2c(n1)sc1c(Nc3ccc(OCc4ccccc4)cc3)ncnc12`, the growth with T-47D breast was 95.7%; in the assay with BT-549 breast, 102%; with MDA-MB-435 melanoma, 107%; with SW-620 colon it was 101%; in the assay on MCF7 breast it was 93.2%; in the assay on HCT-116 colon it was 103%. Also, the results for the growth in the assay with HCC-2998 colon and in the assay on KM12 colon were 96.1% and 94.2%, respectively.
For the compound `O=[N+]([O-])c1ccccc1CN1CCCCC1`, the growth in the assay with T-47D breast was 115%; in the assay with BT-549 breast, 98.4%; with MDA-MB-435 melanoma, 109%; in the assay on SW-620 colon, 106%; with MCF7 breast, 108%; with HCT-116 colon, 106%. The growth was 101% with HCC-2998 colon and 128% in the assay with KM12 colon.
On to `COc1ccc(Sc2[nH]c(C=O)c3ccccc23)cc1`, for which the growth was 57.2% with T-47D breast; -7.47% (active) with BT-549 breast; -0.922% (active) with MDA-MB-435 melanoma; 16.1% with SW-620 colon; 57.8% with MCF7 breast; 61.1% in the assay with HCT-116 colon. The growth is 16.3% with HCC-2998 colon and 22% in the assay with KM12 colon.
As to `CCSc1ccc([C@@H]2[C@@H](N)C(=O)N2c2cc(OC)c(OC)c(OC)c2)cc1`, the growth in the assay with T-47D breast is 60.3%; with BT-549 breast, 32.7%; in the assay with MDA-MB-435 melanoma, -59.7% (active); in the assay on SW-620 colon it was 25.8%; in the assay with MCF7 breast, 19.6%; in the assay on HCT-116 colon, 10.2%. In addition, the growth in the assay with HCC-2998 colon is 31.2%; in the assay on KM12 colon, 19.4%.
Turning to `CC(C)COC(=O)NC(C)(C)C`, the growth was 99.6% in the assay on T-47D breast; 102% in the assay with BT-549 breast; 107% with MDA-MB-435 melanoma; 99.4% with SW-620 colon; 90.8% in the assay with MCF7 breast; 105% in the assay on HCT-116 colon. The results for the growth in the assay on HCC-2998 colon and with KM12 colon were 97% and 113%, respectively.
Consider `Nc1cc2nc3ccccc3oc-2cc1=O`, for which the growth was 69.9% in the assay with T-47D breast; -47.1% (active) with BT-549 breast; -88% (active) with MDA-MB-435 melanoma; 11.6% in the assay on SW-620 colon; 9.47% (active) in the assay with MCF7 breast; 45.1% with HCT-116 colon. In addition, the values for the growth in the assay with HCC-2998 colon and in the assay with KM12 colon were 79.4% and 32.4%, respectively.
